Data as given in PubChem BioAssay (NCATS).
Records with an inconclusive call do not appear. The call rests on the fitted dose curve; in most records, active means well fitted curve in either direction with a large enough effect (not every such curve was filed as active); inconclusive means small, poorly fitted or top-dose-only effect, or another doubt; inactive means flat fitted curve, though single readings scatter.

These molecules were tested against Mitogen-activated protein kinase 10 (Mus musculus) (UniProt Q61831) (assay: JNK3 AlphaScreen Assay (AID 530;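 further: kinase came from lysate of stimulated human HepG2 cells; signal reports phosphorylation of biotinylated GST-cJun 1-79 at Ser73 with 10 µM ATP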)). Settings: JNK3 lysate, c-Jun phosphorylation; series mostly up to 57.1 µM; activity change, negative = inhibition: at the top concentration.
How it was run: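 Activity was read by AlphaScreen after JNK3-containing HepG2 lysate (cytokine pre-activated) phosphorylated biotinylated GST-cJun with 10 uM ATP at room temperature. Phospho-Ser73 cJun antibody with Protein-A acceptor beads provided detection.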
On the % scale 0 is the no-effect control and ±100 the full control effect.

Activity change, negative = inhibition, inactive:
C/C(=C\[C@@H](NP(=O)(c1ccccc1)c1ccccc1)c1ccccc1)CO[Si](c1ccccc1)(c1ccccc1)C(C)(C)C -3.29%
COC(=O)c1ccc(C(NC(=O)OCc2ccccc2)/C(C)=C/[C@@H](C)C(=O)N[C@@H](CO)Cc2ccccc2)cc1 (stereo partly specified) 0.928%
CCCCCCN(C(=O)CCCCCN1C(=O)NC(C2CC2)C(C(=O)OCc2ccccc2)=C1C)C(C(=O)NCCCC)c1ccc(OCC(=O)OC)c(C(=O)OC)c1 (stereo unspecified) -14.8%
CC(=O)N1[C@H](C)C=C[C@]1(Cc1ccccc1)C(=O)NCc1ccc(C)o1 -4.4%
COC(=O)c1ccc(C(NC(=O)OCc2ccccc2)/C(F)=C/[C@@H](C)C(=O)NCc2cc(C)on2)cc1 (stereo partly specified) -1.39%
CC(C)(C)[Si](OCC[C@@H]1C[C@@]1(C)[C@@H](NP(=O)(c1ccccc1)c1ccccc1)c1ccccc1)(c1ccccc1)c1ccccc1 2.72%
COC(=O)c1ccc(C(NC(=O)OCc2ccccc2)/C(=C/[C@@H](C)C(=O)N(C)Cc2ccccc2)c2cccnc2)cc1 (stereo partly specified) -12.6%
CCNC(=O)[C@H](C)/C=C/C(NC(=O)OCc1ccccc1)c1ccc(C(=O)OC)cc1 (stereo partly specified) -0.419%
COC(=O)c1ccc(C(NC(=O)OCc2ccccc2)/C(F)=C/[C@@H](C)C(=O)NCc2cccnc2)cc1 (stereo partly specified) -2.4%
COC(=O)c1ccc(C(NC(=O)OCc2ccccc2)/C(C)=C/[C@@H](C)C(=O)NCc2cc(C)on2)cc1 (stereo partly specified) -0.538%
COC(=O)c1ccc(C(NC(=O)OCc2ccccc2)/C(=C/[C@@H](C)C(=O)NCc2ccc(S(C)(=O)=O)cc2)c2cccnc2)cc1 (stereo partly specified) 0.78%
